For some of these results: Measured potencies and affinities stand elsewhere.

This passage reports Percent Effect results from ChEMBL document CHEMBL3988442, “University of Dundee, Small-Polar-MMV Screening Library” (2021).

Common to all, as to set-up: scale not given: direction of the effect not stated beside the values
Assay [1] has as its target Protein translocase subunit SecA (Escherichia coli (strain K12)) (UniProt P10408). Briefly: Assay to Identify E. coli SecA ATPase Inhibitors. The note with it: 30 µM. It counts as functional.
Assay [2] has as its target T1, Ubiquitin-activating enzyme e1, putative (Leishmania donovani (strain BPK282A1)) (UniProt E9BSI1).
T1 sequence (whole entry): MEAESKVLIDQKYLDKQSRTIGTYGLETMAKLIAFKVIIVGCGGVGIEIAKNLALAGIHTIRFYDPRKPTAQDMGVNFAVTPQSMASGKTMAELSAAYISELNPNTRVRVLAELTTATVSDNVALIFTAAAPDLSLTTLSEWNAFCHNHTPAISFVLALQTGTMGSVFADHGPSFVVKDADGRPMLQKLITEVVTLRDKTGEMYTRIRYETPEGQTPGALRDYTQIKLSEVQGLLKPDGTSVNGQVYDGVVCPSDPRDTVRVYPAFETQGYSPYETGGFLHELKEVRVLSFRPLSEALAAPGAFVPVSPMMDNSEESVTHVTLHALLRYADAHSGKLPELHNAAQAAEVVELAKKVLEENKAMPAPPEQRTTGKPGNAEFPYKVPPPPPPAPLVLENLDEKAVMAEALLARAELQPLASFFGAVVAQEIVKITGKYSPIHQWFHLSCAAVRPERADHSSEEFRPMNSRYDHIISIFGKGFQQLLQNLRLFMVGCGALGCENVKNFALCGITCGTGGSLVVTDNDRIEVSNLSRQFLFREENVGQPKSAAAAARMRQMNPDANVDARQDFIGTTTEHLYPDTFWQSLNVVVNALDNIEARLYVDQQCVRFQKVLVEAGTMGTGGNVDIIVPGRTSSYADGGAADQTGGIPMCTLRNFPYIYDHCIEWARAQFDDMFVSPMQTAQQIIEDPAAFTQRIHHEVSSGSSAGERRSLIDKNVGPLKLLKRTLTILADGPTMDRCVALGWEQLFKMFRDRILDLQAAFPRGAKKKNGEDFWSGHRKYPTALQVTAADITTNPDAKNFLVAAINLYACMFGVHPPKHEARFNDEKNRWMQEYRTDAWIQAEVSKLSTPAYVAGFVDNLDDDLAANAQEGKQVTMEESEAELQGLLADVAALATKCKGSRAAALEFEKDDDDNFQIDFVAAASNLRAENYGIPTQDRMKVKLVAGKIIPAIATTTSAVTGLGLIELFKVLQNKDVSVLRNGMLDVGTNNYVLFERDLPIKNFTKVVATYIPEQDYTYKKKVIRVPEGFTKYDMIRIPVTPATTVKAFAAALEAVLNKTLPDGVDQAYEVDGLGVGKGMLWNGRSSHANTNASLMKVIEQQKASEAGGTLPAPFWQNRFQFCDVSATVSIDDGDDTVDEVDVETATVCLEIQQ
Briefly: Leishmania donovani Ubiquitin Activating Enzyme (LdE1). It counts as functional. The note with it: 30 µM.

Assay [3] concerns the target AMP-activated protein kinase, AMPK (Homo sapiens) (UniProt P54646+O43741+P54619+Q9UGJ0+Q9Y478+Q13131+Q9UGI9). The assay is described as follows: AMP-dependent Kinase enzyme assay. An in vitro enzyme assay that detects ADP turnover that is directly proportional to AMPK activity. This uses naive AMPK that is activated during the assay with MK-8722. The class given is functional. The note with it: 30 µM.

Assay [4] has as its target Sialic acid-binding Ig-like lectin 9 (Homo sapiens) (UniProt Q9Y336). Briefly: Hs-Siglec9 ALPHAscreen SOP 20170721. The note with it: 10 µM. (Bead proximity is the source of the signal in Alpha formats.)
A further assay deals with Trypanosoma cruzi. Briefly: Trypanosoma cruzi phosphomannomutase and mannose-1-phosphate guanylyltransferase assay. The following applies: 10 µM. It counts as functional.
Assay [5] deals with T2, Arginase-2, mitochondrial (Homo sapiens) (UniProt P78540).
T2 sequence (whole entry): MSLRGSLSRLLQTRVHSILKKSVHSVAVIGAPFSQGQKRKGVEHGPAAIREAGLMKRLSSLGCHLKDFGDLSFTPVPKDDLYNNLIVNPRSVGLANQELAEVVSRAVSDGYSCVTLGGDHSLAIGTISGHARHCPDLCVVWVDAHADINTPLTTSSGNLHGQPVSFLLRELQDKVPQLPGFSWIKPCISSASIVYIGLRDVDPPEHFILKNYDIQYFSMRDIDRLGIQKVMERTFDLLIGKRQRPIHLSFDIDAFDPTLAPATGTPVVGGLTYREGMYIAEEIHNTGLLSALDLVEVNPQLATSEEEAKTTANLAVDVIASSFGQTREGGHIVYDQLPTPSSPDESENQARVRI
The assay is described as follows: in vitro enzyme assay to detect the production of urea directly proportional to the activity of Arginase II. Further: in the data most compounds retested in dose-response had high values. The following applies: 33.3 µM. It counts as functional.

The target of assay [6] is T3, Proteasome subunit beta (Trypanosoma cruzi) (UniProt O96673).
T3 sequence (whole entry): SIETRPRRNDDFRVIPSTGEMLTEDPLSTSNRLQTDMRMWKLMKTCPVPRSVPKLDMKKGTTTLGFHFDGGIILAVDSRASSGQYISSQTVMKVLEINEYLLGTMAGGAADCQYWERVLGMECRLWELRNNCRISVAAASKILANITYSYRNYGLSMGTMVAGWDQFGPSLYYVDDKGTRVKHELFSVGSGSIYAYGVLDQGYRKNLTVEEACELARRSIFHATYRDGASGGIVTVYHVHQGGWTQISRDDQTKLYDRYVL
Briefly: Trypanosoma cruzi proteasome chymotrypsin-like activity (TcProtChymo) assay. Further: in the data most compounds retested in dose-response had high values. It counts as functional. The note with it: 9.37 µM.

The species named for a further assay is Homo sapiens. Briefly: To identify inhibition of the IFN signalling (Jak-Stat) pathway via expression of an eGFP reporter gene under the control of an IFN-stimulated response element (ISRE) containing MxA promoter. It counts as functional. The note with it: 30 µM. A general note: A reporter such as luciferase makes a cellular process visible.
Assay [7] deals with T4, Tyrosyl-tRNA synthetase, putative (Trypanosoma cruzi (strain CL Brener)) (UniProt Q4DSP6).
T4 sequence (whole entry): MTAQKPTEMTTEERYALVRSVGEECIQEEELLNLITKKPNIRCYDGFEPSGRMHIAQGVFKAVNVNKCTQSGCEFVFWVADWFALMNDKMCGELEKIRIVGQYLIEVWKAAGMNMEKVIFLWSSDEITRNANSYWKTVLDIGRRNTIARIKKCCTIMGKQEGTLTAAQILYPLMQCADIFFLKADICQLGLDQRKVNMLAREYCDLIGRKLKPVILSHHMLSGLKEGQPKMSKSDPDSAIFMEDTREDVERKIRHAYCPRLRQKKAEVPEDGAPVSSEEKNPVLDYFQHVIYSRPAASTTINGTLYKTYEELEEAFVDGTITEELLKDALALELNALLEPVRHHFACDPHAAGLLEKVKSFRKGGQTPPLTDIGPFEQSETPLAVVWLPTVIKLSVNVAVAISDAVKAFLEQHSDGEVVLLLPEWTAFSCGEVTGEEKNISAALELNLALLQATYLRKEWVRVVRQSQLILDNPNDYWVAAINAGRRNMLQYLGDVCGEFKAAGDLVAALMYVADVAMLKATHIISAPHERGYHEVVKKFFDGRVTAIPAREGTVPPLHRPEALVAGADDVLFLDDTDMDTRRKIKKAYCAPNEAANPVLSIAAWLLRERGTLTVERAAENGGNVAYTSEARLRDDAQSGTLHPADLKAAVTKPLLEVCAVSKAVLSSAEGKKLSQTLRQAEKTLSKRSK
Briefly: Trypanosoma cruzi tyrosyl tRNA synthetase (TcYRS) _High Tyrosine SOP. Further: in the data most compounds retested in dose-response had high values. The class given is functional. The note with it: 30 µM.

The target of assay [8] is T4, Tyrosyl-tRNA synthetase, putative (Trypanosoma cruzi (strain CL Brener)). Briefly: Trypanosoma cruzi tyrosyl tRNA synthetase (TcYRS) SOP. The class given is functional. The note with it: 30 µM.
Assay [9] deals with Chromo domain-containing protein 1 (Saccharomyces cerevisiae (strain ATCC 204508 / S288c) (Baker's yeast)) (UniProt P32657). The assay is described as follows: ScCHD-1 Enzyme Inhibition Assay. Further: in the data most compounds retested in dose-response had high values. It counts as functional. The note with it: 30 µM.
Chain of Chromo domain-containing protein 1 (Saccharomyces cerevisiae (strain ATCC 204508 / S288c) (Baker's yeast)) (P32657 whole entry, the tested form may be a part): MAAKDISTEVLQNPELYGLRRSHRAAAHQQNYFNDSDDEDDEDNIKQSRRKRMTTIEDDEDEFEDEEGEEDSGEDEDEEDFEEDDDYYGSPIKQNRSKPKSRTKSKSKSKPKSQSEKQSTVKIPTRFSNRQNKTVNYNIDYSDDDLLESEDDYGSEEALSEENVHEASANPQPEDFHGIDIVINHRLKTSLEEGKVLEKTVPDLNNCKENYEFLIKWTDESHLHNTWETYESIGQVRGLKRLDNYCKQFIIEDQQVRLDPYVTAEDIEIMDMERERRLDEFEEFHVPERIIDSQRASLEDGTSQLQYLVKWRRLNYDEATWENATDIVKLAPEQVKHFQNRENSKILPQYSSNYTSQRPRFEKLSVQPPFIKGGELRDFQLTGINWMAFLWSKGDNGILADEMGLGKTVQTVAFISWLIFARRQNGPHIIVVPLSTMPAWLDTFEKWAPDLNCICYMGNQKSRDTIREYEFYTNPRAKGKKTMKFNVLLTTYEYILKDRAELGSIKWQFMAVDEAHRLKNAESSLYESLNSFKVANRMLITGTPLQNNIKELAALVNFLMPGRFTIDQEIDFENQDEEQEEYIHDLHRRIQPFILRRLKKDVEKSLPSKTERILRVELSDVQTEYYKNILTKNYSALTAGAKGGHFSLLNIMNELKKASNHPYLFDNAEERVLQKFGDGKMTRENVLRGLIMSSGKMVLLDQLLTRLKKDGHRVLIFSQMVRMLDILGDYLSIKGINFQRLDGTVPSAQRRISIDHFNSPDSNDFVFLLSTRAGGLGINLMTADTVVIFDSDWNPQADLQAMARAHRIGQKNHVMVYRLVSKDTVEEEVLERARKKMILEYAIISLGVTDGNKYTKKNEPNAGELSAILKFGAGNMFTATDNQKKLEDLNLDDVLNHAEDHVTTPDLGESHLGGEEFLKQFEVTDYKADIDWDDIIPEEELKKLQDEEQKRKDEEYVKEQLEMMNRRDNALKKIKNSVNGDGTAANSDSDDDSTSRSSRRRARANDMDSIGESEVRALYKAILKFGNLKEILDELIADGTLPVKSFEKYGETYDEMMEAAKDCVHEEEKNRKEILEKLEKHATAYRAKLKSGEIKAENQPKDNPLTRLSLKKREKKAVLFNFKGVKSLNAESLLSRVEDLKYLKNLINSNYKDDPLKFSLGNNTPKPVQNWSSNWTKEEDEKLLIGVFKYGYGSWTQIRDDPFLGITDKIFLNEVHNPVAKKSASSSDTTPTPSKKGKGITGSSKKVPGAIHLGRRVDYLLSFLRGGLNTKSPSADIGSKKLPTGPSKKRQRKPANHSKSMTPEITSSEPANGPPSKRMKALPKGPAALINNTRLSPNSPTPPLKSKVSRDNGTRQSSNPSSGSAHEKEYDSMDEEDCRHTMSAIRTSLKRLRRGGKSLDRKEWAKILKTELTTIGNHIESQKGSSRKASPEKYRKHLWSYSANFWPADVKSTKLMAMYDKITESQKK

Chain of Sialic acid-binding Ig-like lectin 9 (Homo sapiens) (Q9Y336 whole entry): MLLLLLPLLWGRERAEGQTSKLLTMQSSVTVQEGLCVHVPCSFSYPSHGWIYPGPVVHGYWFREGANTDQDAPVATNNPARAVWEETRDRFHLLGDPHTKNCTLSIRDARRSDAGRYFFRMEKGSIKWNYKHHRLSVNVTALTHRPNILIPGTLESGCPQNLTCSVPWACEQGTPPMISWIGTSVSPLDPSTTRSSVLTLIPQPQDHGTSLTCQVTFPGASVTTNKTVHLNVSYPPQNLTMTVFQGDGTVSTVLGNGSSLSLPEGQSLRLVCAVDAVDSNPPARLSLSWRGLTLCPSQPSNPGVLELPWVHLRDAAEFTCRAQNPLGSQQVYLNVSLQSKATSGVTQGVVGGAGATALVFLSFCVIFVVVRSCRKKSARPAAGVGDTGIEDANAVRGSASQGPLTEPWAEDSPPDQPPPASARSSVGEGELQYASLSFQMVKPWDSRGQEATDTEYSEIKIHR
Chain of Protein translocase subunit SecA (Escherichia coli (strain K12)) (P10408 whole entry): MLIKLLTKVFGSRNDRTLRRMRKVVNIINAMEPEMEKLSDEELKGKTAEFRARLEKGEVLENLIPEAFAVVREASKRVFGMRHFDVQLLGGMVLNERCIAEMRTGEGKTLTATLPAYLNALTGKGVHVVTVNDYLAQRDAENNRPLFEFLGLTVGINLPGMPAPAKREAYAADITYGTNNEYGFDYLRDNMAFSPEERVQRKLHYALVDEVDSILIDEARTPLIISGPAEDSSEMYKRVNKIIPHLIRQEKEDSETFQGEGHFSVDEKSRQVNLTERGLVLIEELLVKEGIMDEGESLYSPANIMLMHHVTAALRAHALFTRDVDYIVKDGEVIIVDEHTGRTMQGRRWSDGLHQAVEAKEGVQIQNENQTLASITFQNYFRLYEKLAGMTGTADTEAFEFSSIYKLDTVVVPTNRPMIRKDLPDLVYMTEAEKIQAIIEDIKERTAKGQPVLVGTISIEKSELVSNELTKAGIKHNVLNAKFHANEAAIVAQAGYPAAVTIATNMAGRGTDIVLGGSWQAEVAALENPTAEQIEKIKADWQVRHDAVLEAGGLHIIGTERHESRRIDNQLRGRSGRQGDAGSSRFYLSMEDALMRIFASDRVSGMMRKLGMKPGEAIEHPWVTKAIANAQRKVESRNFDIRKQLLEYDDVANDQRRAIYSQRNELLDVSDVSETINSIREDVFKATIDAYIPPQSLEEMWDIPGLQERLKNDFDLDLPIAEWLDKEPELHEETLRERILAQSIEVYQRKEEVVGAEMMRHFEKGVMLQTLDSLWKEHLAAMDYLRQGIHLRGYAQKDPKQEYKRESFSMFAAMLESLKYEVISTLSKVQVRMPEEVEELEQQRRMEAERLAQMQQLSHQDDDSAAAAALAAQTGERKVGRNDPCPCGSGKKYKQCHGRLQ

On to `N#Cc1ccccc1OCCN1CCCCC1Cn1cncn1` (stereo not drawn), for which the Percent Effect in assay [1] was -2.06%; in [2], 5.41%; in [3], -28.6%; in assay [4], 8.52%; in the assay with Trypanosoma cruzi, 5.94%; in assay [5] it was -5.61%. Besides, the Percent Effect in assay [6] is 3.78%; in the assay listed under Homo sapiens, -11.9%; in [7], 12.3%; in assay [8] it was 16.1%; in assay [9], -11.1%.

In the case of `CC(NC(=O)NCc1ccoc1)c1ccc2c(c1)CCC(=O)N2` (stereo not drawn), the Percent Effect in assay [1] was -9.31%; in assay [2], -7.79%; in [3], -9.15%; in assay [4] it was 13%; with Trypanosoma cruzi, 12.2%; in assay [5], 2.49%. Further, the Percent Effect was 28.6% in assay [6]; 16.5% in the assay listed under Homo sapiens; 8.74% in assay [7]; 24.4% in assay [8]; -9.68% in assay [9].

Regarding `CCc1nc(C2CCCN2CC(=O)Nc2sc(C)c(C)c2C)no1` (stereo not drawn), the Percent Effect in assay [1] is -2.85%; in assay [2], -5.2%; in assay [3], 3.9%; in assay [4] it was 11.2%; with Trypanosoma cruzi, 1.69%; in [5], -1.42%. Also, the Percent Effect in [6] is -8.11%; in the assay filed under Homo sapiens it was 11.2%; in [7], 13.6%; in assay [8], 14.6%; in assay [9], -1.21%.

Take `CCC(CC)NC(=O)Cn1nc(C)nc1-c1ccccc1`: the Percent Effect in assay [1] was -4.52%; in assay [2], 16.2%; in [3] it was -5.72%; in assay [4], 3.26%; with Trypanosoma cruzi, -6.32%; in assay [5], -1.2%. For the same molecule, the Percent Effect in assay [6] was 3.6%; in the assay listed under Homo sapiens, 21.4%; in [7], 6.4%; in assay [8], 11.1%; in [9], -8.07%.

As to `CCc1ncc(CN(C)C(=O)Nc2cccnc2N2CCCC2)s1`, the Percent Effect in assay [1] is -6.28%; in [2], 13.2%; in [3] it was -27.9%; in assay [4] it was 8.15%; with Trypanosoma cruzi, 7.38%; in assay [5], 1.8%. Besides, the Percent Effect in assay [6] is 10.4%; in the assay listed under Homo sapiens, -11.4%; in [7] it was 5.42%; in assay [8], 13.6%; in [9] it was -1.2%.

For `FC(F)(F)c1cc(N2CCc3ncnc(NC4CC4)c3CC2)ncn1`, the Percent Effect in assay [1] was -1.41%; in assay [2], 13.3%; in assay [3], 11.7%; in [4], -4.57%; in the assay with Trypanosoma cruzi, -3.86%; in assay [5], -57.5%. In addition, the Percent Effect in [6] is 14.4%; in the assay filed under Homo sapiens it was 10.9%; in [7], 5.21%; in assay [8], -5%; in assay [9] it was -8.14%.

On to `O=C(c1ccn(-c2ccccc2Cl)n1)N1CCSCC1`, for which the Percent Effect in assay [1] is -4.68%; in assay [2], 8.11%; in assay [3], 1.31%; in [4], 12.9%; with Trypanosoma cruzi it was -6.55%; in assay [5] it was 1.74%. The Percent Effect was 3.69% in assay [6]; 20.1% in the assay listed under Homo sapiens; 0% in assay [7]; 11.1% in assay [8]; -3.09% in assay [9].

Turning to `CCN1CCN(C(=O)CCc2c(C)noc2Cl)CC1`, the Percent Effect in assay [1] was -4.13%; in assay [2] it was 10.5%; in assay [3], -2.91%; in assay [4] it was -3.24%; with Trypanosoma cruzi it was -9.24%; in assay [5], 4.32%. Moreover, the Percent Effect in assay [6] was 5.16%; in the assay filed under Homo sapiens it was -6.25%; in assay [7], 3.45%; in assay [8], 6.17%; in assay [9], -1.51%.
